The campaign covered roughly 220,000 compounds. About 910 (0.41%) were called active. This excerpt belongs to a sample that is enriched for actives. Results with a measured potency or affinity are listed apart. Unmarked numbers belong to inactive results.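 How the source made its calls: active means primary inhibition above the hit cutoff, then over 50% inhibition at one or more dose response concentrations (cut at about 23% in these data, passing the limit was not always enough); inconclusive means conflicting primary data, or primary hits not chosen for dose response; inactive means low primary inhibition, or under 50% at every dose.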
Each molecule was assayed against Aminopeptidase N (Plasmodium falciparum (isolate 3D7)) (UniProt O96935) (assay: P. falciparum M1AAP inhibitors, biochemical, fluorogenic H-Leu-NHMec substrate, 1536-well (AID 1445;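 further: plate controls were DMSO full reaction for no effect and no enzyme background for full effect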)). Conditions: recombinant M1AAP, H-Leu-NHMec fluorogenic kinetic assay; at 30 µM, hits give high values unless noted.
Sequence of Aminopeptidase N (Plasmodium falciparum (isolate 3D7)) (O96935 whole entry, looked up): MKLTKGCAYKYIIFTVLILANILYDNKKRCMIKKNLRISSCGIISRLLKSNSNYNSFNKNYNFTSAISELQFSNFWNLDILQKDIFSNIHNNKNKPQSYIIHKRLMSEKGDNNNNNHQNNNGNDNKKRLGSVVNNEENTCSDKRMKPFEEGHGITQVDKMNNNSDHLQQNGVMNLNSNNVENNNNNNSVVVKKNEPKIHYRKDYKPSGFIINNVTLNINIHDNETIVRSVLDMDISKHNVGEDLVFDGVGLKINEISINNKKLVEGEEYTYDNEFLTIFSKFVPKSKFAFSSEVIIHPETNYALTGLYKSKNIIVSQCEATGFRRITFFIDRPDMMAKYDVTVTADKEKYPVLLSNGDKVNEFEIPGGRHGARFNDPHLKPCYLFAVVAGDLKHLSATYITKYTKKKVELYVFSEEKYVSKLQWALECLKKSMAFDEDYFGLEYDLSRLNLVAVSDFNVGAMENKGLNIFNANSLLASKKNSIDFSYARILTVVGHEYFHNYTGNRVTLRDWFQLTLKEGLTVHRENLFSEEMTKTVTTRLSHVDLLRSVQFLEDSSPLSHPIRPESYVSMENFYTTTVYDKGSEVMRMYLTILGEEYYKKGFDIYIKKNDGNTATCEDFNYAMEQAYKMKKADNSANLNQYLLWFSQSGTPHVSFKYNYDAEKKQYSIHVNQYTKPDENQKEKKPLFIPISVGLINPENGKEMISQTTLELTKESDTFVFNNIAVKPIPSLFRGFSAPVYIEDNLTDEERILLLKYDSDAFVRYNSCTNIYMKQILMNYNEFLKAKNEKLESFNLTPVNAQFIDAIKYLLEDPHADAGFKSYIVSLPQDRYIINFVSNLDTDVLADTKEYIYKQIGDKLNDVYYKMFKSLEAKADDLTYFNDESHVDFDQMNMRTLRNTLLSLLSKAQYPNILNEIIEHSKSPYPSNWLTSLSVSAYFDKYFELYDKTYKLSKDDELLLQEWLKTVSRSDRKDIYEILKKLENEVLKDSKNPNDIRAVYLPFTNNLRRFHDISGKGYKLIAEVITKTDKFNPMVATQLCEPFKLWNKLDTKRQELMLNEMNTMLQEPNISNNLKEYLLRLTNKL

Compound	inhibition
COc1cccc(NC(=O)C(Sc2nnc(-c3ccncc3)n2-c2ccc(Cl)cc2)c2ccccc2)c1 (configuration not stated)	-1.95%
Cn1ncc2cc(NC(N)=S)ccc21	5.67%
Cc1cc(=O)[nH]c(-c2ccccc2O)n1	10.9%
COc1ccccc1N1CCN(c2nc3ccccc3nc2C(C#N)C(=O)OC(C)C)CC1 (configuration not stated)	1.03%
COc1cccc(NC(=O)CSc2nc3n[nH]c(C)c3c(=N)n2-c2cccc(OC)c2)c1	1.29%
CCCCn1nnnc1NCc1cccnc1	4.66%
Nc1cc(-c2cccc(F)c2)nn1S(=O)(=O)c1cccc2nsnc12	6.59%
CCOC(=O)CC1C(=O)NCCN1C(=O)c1cc2c(=O)n3cccc(C)c3nc2s1 (configuration not stated)	11.1%
CCOC(=O)COc1ccc(/C=C/[N+](=O)[O-])c(OCC(=O)OCC)c1	1.07%
CC(C(=O)O)N1C(=O)/C(=C/C=C/c2ccco2)SC1=S (configuration not stated)	10.5%
O=[N+]([O-])c1ccc(C[n+]2cc(-c3ccccc3)n3c2CCCCC3)cc1	-1.78%
COc1ccc(Cn2nnc3c(=O)[nH]c(C(=O)NCCc4ccc(F)cc4)nc32)cc1OC	24.5% (active)
CSc1ncc(Cl)c(C(=O)Nc2nnc(SC)s2)n1	12.7%
COc1cc([N+](=O)[O-])ccc1-c1ccc(/C=N/NC(=O)OC(C)(C)C)o1	3.22%
O=[N+]([O-])c1ccc(-c2ccc(/C=N/c3c(-c4ccco4)nc4ccccn34)o2)cc1	27.6% (active)
Cc1nc(N)sc1C(=O)N/N=C/c1ccccc1[N+](=O)[O-]	5.94%
CC(C(=O)NC1C(=O)N2C(C(=O)O)=C(CSc3nnnn3C)CSC12)n1cc(Cl)cn1 (configuration not stated)	6.59%
Cc1ccc(NC(=S)NC(=O)/C=C/c2ccco2)c(O)c1	10.8%
O=C(COc1cc(F)ccc1[N+](=O)[O-])Nc1ccc(N2CCOCC2)cc1	1.97%
C[C@@H]1Cc2c(O)c(O)cc(O)c2C(=O)O1	-2.7%
O=C1CC(SC(=Nc2ccccc2)Nc2ccccc2)C(=O)N1c1ccc(Cl)c(Cl)c1 (configuration not stated)	-2.66%
COc1cc(/C=C/C(=O)O)cc(S(=O)(=O)Nc2ccc3nc(C)sc3c2)c1OC	3.42%
COc1ccccc1/C=N/NC(=O)c1sc(C)nc1C	5.02%
COc1ccc([N+](=O)[O-])cc1N(CC(O)Cn1nnc2ccccc21)S(=O)(=O)c1ccc(C)cc1 (configuration not stated)	23.6% (active)

Compound	inhibition
CCN(CC)S(=O)(=O)c1ccc(-c2nnc(SC)o2)cc1	-2.39%
CCCCC(=O)NC(NC(=O)CCCC)c1ccc(OCC(C)C)c(OC)c1	4.4%
COc1ccc2c(c1)C(=O)N(c1ccccc1OC)C(=O)C2(C)C	11.7%
O=C(CN1C(=O)C2C3C=CC(C3)C2C1=O)Nc1ccc(C(=O)O)cc1 (configuration not stated)	14.6%
Cc1cc(C)c(/C=C(\C#N)S(=O)(=O)c2ccccc2)[nH]1	-6.03%
Cn1ncc(Br)c1C(=O)Nc1ccc(Br)cn1	-3.07%
Cc1cccc(NC(=O)N2CCCC2C(=O)Nc2ccccc2)c1 (configuration not stated)	13.2%
CCN(CC)S(=O)(=O)c1ccc(N/N=C/c2ccccc2OCC(=O)O)c([N+](=O)[O-])c1	11.3%
O=C(c1nc2ccccn2c1CN1CCC(Cc2ccccc2)CC1)N1CCCC1	5.48%
Cc1ccccc1-c1cnn(-c2cccc([N+](=O)[O-])c2)c1N	1.77%
CC1CCc2nc3ccc(S(=O)(=O)N4CCC(C(=O)NC5CCCC5)CC4)cc3c(C(=O)O)c2C1 (configuration not stated)	23.4% (active)
CSc1nnc(-c2cc(-c3ccc(C)cc3)nc3ccccc23)o1	-2.26%
COc1ccc(S(=O)(=O)n2nc(OC(=O)c3cccs3)cc2NC(=O)c2cccs2)cc1	3.59%
CC(C)CN(CCOc1cccc(N2C(=O)C3=C(CCCC3)C2=O)c1)CC(C)C	3.32%
Cc1[nH]c2ccccc2c1CCNC(=O)CCC(=O)c1ccccc1	0.77%
Cc1ccc(-c2nc3ccccc3c(=O)n2NC(=O)c2cccs2)cc1	5.47%
CCn1c(COc2cccc(OC)c2)nnc1SCC(=O)Nc1cccc(OC)c1	-3.8%
COc1ccc(N2CCN(CC(=O)Nc3nnc(-c4ccccc4)s3)CC2)cc1	23.4% (active)
COc1ccc(OC)c(CN2CCC(C(=O)N(C)CCc3ccc(OC)c(OC)c3)CC2)c1	6.02%
CC1(C)Cc2nc3sc(C(=O)NCCO)c(N)c3cc2CO1	1.79%
O=C(N/N=C(/CC(=O)c1cccs1)C(F)(F)F)c1ccc(O)cc1	30.4%
CCC(CC)NC(=O)c1cccc(Br)c1	4.75%
O=C(COc1ncnc2ccccc12)N1CCN(S(=O)(=O)c2ccccc2)CC1	28.2% (active)

Source: PubChem BioAssay AID1445 (SRMLSC, 2008)
